From the supplement of paper PMC11417369
± gives the standard deviation of the averaged measurements. Whole data set: some 25,000 sequences, median “ln(normalized median fluorescence intensity)” near 8.6, cut for the highest 2% near 10. The list comes from a sample in which the highest values are over-represented; it also holds similar and randomly drawn sequences.

System: PfAP2-EXP AP2 domain (GST-tagged)
Experiment: gcPBM binding intensity (ln(normalized median fluorescence intensity)); higher = stronger DNA binding
Procedure, shortened: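 Binding intensity is defined as the maximum Masliner-normalised natural-log median intensity across replicate spots for either probe orientation. It was measured on an Agilent 4 × 180k array of primer-extended double-stranded 36-bp intergenic genomic probes and negative controls, to which GST-tagged P. falciparum DNA-binding domains made in E. coli were applied for 1 h in 1× PBS with 1% milk, 0.2 mg/ml BSA, 0.5% salmon testes DNA and 0.03% Triton X-100. Detection was by Alexa488 anti-GST antibody and scanning at 488 nm.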

| Sequence | gcPBM binding intensity (ln) |
| --- | --- |
| ATTTGTTACGGACATGCATGCGAATCAGGGTATATA [TGCATGCA_site154] | 10.1 ± 0.28 |
| TTTATATTTATATAAATATAATATATATGAATTATA [XGTACX_negctrl_site466] | 8.19 ± 0.51 |
| GTATATAATTTATATTGTACGCATATTATTATCATT [XGTACX_site7277] | 8.57 ± 0.25 |
| AATAACCACGGACACACACACATATATATATATATA [CACACA_site5873] | 10.2 ± 0.46 |
| TTATTAATATTGCATGCACACTATATAATAATTGAA [CACACA_site8258] | 10.11 ± 0.057 |
| CCTTGCCCCAGGAGTTCACACACATAATAGATTGTC [CACACA_site8138] | 8.82 ± 0.64 |
| TCCTTATTTCATATTTTTAAATAATACAAAAAAAAA [CACACA_negctrl_site773] | 8.06 ± 0.38 |
| TATACTCATAAATACACACACATATATATATATATA [CACACA_site5822] | 10.2 ± 0.28 |
| TAAATTAATAAAAAGTGTACATAATATACATATATA [XGTACX_site8604] | 8.62 ± 0.33 |
| ATATATATATATATATGTACATATATTTATATTTAT [XGTACX_site6179] | 9.99 ± 0.42 |
| TACAAAAAAATAAAAAAAATTAAATAAATAAATATA [CACACA_negctrl_site45] | 8.17 ± 0.37 |
| TATTATATATATGTTGACATATTTGTACACTCCACT [TGCATGCA_negctrl_site200] | 8.79 ± 0.61 |
| CAAACCCACCAACACACACACACAAAAATGATTAAA [CACACA_site2432] | 8.49 ± 0.68 |
| TACAAGCCCAATTCAAGTACATATATATATATATAT [XGTACX_site5569] | 10.2 ± 0.44 |
| TTGATTAAAATTAGTACACACAAAATACATGCGGGG [CACACA_site5284] | 9.2 ± 0.3 |
| AATGATTTTAAATGAACATAATTTATATTCATAACA [GTGCAC_negctrl_site256] | 8.04 ± 0.42 |
| TAAATAAGTATTACTAGTACACACAAGTTGTTAATC [XGTACX_site7074] | 8.57 ± 0.28 |
| ACATATATATAATATATATATCATCATATTTTCTTA [CACACA_negctrl_site853] | 8.27 ± 0.39 |
| ATGATGTGCAAGAGTAGTACACAATTTTGGGTTTAT [XGTACX_site501] | 8.76 ± 0.39 |
| AAAGATACTTTCCTCAAACACACAAAACTATACAAC [CACACA_site1475] | 8.79 ± 0.45 |
| ATATGTTATATAAATATATATATATATATATATATA [TGCATGCA_negctrl_site594] | 10.1 ± 0.33 |
| TTTTTTAATTAATTACCTTTGAATGTGTATTAGGAC [GTGCAC_negctrl_site651] | 8.49 ± 0.26 |
| ATTTTTTTCTTAGGAGTGCACTTATATTTATTTTAT | 9.12 ± 0.11 |

| Sequence | gcPBM binding intensity (ln) |
| --- | --- |
| ATATATATATATATATGTACATACATACAATCATAT [XGTACX_site6410] | 10.3 ± 0.45 |
| TATATATATATATGTACACACACACCGATAAATAAA [CACACA_site8041] | 10.21 ± 0.085 |
| TACAGAAATTTATATATATATATATATATATATATA [XGTACX_negctrl_site209] | 9.95 ± 0.62 |
| TTATCATTTTAAATCACACACATATATATATATATA [CACACA_site2849] | 10.1 ± 0.49 |
| TACACAAATATATATATATATATATATATATATATA [XGTACX_negctrl_site305] | 10.2 ± 0.14 |
| TATATTAGAAGAAATTCACACATTCATGTAATCTTA [CACACA_site4706] | 8.07 ± 0.33 |
| TATATATATATATACACACACACAAAAAAAAAAAAA [CACACA_site1505] | 10.2 ± 0.21 |
| TCATAAATATGAAAAAGTACAAAGGTAGATTTTGAA [XGTACX_site4535] | 8.48 ± 0.3 |
| GGAAAAACCATTCGCACACACACATAATATATAATA [CACACA_site1424] | 8.66 ± 0.47 |
| ACATTTTTTTCATATCGTACATATTATAATATTTTC [XGTACX_site6524] | 8.9 ± 0.39 |
| TTGTATAAAATATGTAGTACAATAATATAACATTTT [XGTACX_site8607] | 8.55 ± 0.2 |
| TTTTGATATAAAAAAAGTACATTAATAATATTAATT [XGTACX_site4248] | 8.29 ± 0.37 |
| AATGGGTAAACATACACACACACATATATATATATA [CACACA_site1991] | 10.1 ± 0.33 |
| TGTGTATATTATATGTGTACATATCAATGTTTATAT [XGTACX_site1885] | 8.61 ± 0.26 |
| AGTATACATATATATACACACACATATATATATATA [CACACA_site7883] | 9.98 ± 0.62 |
| AGGATAATATACAAAAGTACATAAAACTAAAAAAAC [XGTACX_site605] | 9.01 ± 0.24 |
| CAAAATTGACATGACGCACACAAGTGTAGATATTTT [CACACA_site1250] | 8.57 ± 0.4 |
| AGAAAAAAGAGGGATACACACAAACATATATTTATA [CACACA_site7122] | 8.81 ± 0.29 |
| GCATTGATCAAACATACACACATGGTTAATAAAAAT [CACACA_site2085] | 8.72 ± 0.55 |
| ATTTATATTTTTTAATGTACATTTATATGTATACAA [XGTACX_site4555] | 8.78 ± 0.41 |
| ATTACATGATATATCACACACACATATAGATATATA [CACACA_site7352] | 8.65 ± 0.44 |
| ACACATAATATGTGTAGTACTTTTTCTTTAACATTA [XGTACX_site1436] | 8.64 ± 0.36 |
